Results reported in ChEMBL document CHEMBL1961873, “Compounds: GSK PKIS; Assays: Nanosyn kinase panel” (2012).

Assays:
[1] = target: Ribosomal protein S6 kinase alpha-6 (Homo sapiens) (UniProt Q9UK32); settings: at 1 µM;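 note: each value is a mean inhibition of RSK4 from a GSK PKIS panel screen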
[2] = target: T1, Serine/threonine-protein kinase Sgk1 (Homo sapiens) (UniProt O00141); settings: at 0.1 µM
T1 sequence (whole entry): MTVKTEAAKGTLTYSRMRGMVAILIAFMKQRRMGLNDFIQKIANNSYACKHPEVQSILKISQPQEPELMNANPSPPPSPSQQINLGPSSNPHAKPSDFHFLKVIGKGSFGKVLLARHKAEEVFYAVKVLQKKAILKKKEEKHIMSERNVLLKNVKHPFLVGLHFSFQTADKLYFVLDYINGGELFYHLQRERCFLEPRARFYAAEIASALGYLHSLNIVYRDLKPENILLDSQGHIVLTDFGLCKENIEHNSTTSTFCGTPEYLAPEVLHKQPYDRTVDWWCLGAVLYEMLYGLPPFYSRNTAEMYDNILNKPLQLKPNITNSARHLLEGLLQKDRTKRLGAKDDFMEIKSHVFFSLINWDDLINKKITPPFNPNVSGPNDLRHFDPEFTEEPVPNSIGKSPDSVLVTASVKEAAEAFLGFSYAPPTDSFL

[3] = target: T1, Serine/threonine-protein kinase Sgk1 (Homo sapiens); settings: at 1 µM
[4] = target: T2, Serine/threonine-protein kinase Sgk2 (Homo sapiens) (UniProt Q9HBY8); settings: at 0.1 µM
T2 sequence (whole entry): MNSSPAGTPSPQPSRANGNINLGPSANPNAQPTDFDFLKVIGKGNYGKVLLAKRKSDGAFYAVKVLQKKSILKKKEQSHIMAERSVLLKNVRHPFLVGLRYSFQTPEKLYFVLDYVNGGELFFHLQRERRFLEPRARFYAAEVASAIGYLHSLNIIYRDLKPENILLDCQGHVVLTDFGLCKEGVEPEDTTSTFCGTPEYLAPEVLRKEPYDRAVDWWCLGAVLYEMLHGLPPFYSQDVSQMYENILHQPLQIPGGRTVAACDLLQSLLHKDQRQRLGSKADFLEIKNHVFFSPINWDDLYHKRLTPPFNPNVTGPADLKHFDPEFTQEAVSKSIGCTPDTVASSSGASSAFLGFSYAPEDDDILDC

[5] = target: T2, Serine/threonine-protein kinase Sgk2 (Homo sapiens); settings: at 1 µM
[6] = target: T3, Serine/threonine-protein kinase Sgk3 (Homo sapiens) (UniProt Q96BR1); settings: at 0.1 µM
T3 sequence (whole entry): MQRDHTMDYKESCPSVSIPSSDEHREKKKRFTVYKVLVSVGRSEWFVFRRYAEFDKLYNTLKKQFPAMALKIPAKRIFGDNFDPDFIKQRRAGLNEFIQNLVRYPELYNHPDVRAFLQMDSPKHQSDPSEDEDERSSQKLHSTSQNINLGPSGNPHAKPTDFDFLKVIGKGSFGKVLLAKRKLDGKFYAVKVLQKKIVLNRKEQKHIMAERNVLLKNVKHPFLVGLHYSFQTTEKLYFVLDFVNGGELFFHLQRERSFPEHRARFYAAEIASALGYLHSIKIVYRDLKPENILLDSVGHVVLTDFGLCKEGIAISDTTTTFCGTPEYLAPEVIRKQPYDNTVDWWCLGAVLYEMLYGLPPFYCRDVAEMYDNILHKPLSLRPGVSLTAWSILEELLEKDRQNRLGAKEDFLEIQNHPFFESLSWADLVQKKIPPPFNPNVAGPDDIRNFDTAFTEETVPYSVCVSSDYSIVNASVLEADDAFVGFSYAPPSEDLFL

[7] = target: T3, Serine/threonine-protein kinase Sgk3 (Homo sapiens); settings: at 1 µM
[8] = target: 5'-AMP-activated protein kinase catalytic subunit alpha-1 (Homo sapiens) (UniProt Q13131); settings: at 0.1 µM
5'-AMP-activated protein kinase catalytic subunit alpha-1 (Homo sapiens), sequence (Q13131 whole entry, looked up): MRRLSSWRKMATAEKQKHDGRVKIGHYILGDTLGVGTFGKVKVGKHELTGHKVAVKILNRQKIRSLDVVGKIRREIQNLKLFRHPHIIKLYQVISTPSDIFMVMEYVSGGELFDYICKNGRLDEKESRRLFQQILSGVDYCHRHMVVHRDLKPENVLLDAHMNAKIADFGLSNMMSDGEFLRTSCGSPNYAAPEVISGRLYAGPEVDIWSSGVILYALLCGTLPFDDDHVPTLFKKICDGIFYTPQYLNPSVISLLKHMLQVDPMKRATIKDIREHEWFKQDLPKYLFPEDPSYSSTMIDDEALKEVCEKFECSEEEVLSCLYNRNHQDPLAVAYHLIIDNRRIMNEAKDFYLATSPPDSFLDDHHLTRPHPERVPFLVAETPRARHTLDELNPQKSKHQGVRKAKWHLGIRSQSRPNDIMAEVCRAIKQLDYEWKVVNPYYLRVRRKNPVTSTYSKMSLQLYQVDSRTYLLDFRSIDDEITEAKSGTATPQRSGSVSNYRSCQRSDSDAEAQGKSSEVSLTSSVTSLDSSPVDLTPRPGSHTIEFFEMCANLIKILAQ

[9] = target: 5'-AMP-activated protein kinase catalytic subunit alpha-1 (Homo sapiens) (UniProt Q13131); settings: at 1 µM
[10] = target: 5'-AMP-activated protein kinase catalytic subunit alpha-2 (Homo sapiens) (UniProt P54646); settings: at 0.1 µM
5'-AMP-activated protein kinase catalytic subunit alpha-2 (Homo sapiens), sequence (P54646 whole entry, looked up): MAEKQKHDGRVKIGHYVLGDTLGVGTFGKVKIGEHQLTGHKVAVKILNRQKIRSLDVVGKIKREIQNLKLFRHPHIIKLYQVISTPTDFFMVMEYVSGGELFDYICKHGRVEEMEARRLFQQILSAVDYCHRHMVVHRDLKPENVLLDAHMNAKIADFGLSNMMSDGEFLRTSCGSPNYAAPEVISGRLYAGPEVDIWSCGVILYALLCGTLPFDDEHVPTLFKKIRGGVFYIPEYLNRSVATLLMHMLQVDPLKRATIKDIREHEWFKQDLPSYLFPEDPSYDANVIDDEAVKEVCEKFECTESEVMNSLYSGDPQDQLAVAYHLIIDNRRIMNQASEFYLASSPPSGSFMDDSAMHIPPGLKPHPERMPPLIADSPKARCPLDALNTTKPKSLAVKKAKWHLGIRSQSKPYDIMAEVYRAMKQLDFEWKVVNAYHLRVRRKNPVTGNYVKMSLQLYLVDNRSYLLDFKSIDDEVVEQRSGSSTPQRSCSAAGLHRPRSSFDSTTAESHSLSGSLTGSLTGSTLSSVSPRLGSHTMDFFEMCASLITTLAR

[11] = target: 5'-AMP-activated protein kinase catalytic subunit alpha-2 (Homo sapiens) (UniProt P54646); settings: at 1 µM
[12] = target: T4, NUAK family SNF1-like kinase 1 (Homo sapiens) (UniProt O60285); settings: at 0.1 µM
T4 sequence (whole entry): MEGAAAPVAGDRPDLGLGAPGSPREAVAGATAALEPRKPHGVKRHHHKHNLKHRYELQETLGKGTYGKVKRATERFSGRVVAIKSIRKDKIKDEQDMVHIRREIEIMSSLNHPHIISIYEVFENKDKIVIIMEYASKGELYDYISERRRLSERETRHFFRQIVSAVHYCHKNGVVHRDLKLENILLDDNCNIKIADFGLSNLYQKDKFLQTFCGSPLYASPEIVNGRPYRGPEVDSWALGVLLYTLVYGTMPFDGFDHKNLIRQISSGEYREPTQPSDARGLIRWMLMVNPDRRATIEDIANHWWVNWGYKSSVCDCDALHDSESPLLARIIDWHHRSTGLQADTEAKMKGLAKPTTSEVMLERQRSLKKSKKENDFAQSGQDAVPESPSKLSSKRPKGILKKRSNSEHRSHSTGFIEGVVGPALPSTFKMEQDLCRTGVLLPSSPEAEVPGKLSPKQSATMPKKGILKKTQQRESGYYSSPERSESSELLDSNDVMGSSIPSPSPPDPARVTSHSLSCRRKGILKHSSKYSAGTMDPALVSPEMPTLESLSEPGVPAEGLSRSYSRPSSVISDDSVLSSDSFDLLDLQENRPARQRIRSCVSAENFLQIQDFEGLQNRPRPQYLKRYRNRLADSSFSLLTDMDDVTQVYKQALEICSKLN

[13] = target: T4, NUAK family SNF1-like kinase 1 (Homo sapiens); settings: at 1 µM
[14] = target: T5, Serine/threonine-protein kinase BRSK1 (Homo sapiens) (UniProt Q8TDC3); settings: at 0.1 µM
T5 sequence (whole entry): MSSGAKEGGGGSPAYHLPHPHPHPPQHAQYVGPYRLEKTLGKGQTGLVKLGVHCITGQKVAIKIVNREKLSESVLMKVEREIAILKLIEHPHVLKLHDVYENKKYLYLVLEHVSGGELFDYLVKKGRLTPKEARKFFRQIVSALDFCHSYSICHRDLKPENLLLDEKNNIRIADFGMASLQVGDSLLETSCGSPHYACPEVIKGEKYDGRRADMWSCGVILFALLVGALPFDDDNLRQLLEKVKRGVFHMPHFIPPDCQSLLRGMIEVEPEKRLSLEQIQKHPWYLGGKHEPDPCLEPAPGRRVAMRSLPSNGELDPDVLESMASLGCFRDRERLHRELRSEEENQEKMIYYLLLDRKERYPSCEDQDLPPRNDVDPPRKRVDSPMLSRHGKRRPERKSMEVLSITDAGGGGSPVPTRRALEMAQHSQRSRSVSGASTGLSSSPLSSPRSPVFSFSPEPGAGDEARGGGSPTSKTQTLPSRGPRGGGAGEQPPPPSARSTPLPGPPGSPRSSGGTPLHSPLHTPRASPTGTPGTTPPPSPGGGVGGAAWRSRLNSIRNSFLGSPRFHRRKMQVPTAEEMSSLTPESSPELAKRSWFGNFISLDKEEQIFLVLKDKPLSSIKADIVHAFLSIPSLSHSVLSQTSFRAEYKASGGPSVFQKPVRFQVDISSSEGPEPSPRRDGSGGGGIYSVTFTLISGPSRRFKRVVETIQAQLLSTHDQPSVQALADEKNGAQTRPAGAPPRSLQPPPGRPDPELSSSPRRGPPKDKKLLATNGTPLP

[15] = target: T5, Serine/threonine-protein kinase BRSK1 (Homo sapiens); settings: at 1 µM
[16] = target: T6, Serine/threonine-protein kinase BRSK2 (Homo sapiens) (UniProt Q8IWQ3); settings: at 0.1 µM
T6 sequence (whole entry): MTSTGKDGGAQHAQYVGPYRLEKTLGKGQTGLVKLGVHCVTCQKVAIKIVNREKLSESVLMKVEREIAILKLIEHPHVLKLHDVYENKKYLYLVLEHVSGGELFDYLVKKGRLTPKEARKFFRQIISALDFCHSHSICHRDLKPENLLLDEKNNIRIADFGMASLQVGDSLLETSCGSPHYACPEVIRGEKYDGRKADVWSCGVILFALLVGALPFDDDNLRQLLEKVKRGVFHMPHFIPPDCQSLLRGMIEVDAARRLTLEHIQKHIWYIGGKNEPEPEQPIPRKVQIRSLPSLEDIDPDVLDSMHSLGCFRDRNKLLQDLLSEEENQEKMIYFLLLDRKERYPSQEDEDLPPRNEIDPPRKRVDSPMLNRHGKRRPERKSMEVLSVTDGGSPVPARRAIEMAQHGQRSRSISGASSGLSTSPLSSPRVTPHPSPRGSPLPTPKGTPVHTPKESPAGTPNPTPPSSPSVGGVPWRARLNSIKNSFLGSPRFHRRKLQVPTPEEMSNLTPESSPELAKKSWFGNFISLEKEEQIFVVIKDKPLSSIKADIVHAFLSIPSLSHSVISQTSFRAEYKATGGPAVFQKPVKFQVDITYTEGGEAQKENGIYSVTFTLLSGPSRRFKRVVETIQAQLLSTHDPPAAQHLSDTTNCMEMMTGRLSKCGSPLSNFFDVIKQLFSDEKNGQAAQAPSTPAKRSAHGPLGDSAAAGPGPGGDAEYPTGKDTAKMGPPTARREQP

[17] = target: T6, Serine/threonine-protein kinase BRSK2 (Homo sapiens); settings: at 1 µM
[18] = target: Calcium/calmodulin-dependent protein kinase type 1D (Homo sapiens) (UniProt Q8IU85); settings: at 0.1 µM
Calcium/calmodulin-dependent protein kinase type 1D (Homo sapiens), sequence (Q8IU85 whole entry, looked up): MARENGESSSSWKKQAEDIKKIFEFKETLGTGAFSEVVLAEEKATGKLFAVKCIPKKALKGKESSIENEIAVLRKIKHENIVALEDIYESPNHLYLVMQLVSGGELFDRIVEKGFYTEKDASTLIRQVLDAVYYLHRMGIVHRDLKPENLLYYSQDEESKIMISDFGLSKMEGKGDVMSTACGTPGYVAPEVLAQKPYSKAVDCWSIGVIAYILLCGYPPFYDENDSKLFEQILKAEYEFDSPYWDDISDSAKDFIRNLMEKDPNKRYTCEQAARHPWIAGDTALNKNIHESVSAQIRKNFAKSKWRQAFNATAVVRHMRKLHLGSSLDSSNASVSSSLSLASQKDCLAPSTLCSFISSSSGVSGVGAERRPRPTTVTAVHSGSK

[19] = target: Calcium/calmodulin-dependent protein kinase type 1D (Homo sapiens) (UniProt Q8IU85); settings: at 1 µM
[20] = target: Calcium/calmodulin-dependent protein kinase type II subunit alpha (Homo sapiens) (UniProt Q9UQM7); settings: at 0.1 µM;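 note: reported values are averages (mean inhibition of CAMK2A)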
Calcium/calmodulin-dependent protein kinase type II subunit alpha (Homo sapiens), sequence (Q9UQM7 whole entry): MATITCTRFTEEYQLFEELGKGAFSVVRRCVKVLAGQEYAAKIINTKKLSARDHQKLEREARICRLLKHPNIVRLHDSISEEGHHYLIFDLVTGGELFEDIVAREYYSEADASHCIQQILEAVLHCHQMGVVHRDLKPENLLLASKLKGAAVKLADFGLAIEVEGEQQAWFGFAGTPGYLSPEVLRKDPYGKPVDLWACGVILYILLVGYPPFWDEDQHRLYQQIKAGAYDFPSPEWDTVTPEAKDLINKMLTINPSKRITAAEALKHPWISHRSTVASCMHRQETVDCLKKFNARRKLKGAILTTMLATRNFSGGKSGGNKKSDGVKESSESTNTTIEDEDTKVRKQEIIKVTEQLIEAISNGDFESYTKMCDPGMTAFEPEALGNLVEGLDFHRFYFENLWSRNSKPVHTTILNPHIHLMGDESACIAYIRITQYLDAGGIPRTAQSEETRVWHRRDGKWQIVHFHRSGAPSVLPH

Ribosomal protein S6 kinase alpha-6 (Homo sapiens), sequence (Q9UK32 whole entry): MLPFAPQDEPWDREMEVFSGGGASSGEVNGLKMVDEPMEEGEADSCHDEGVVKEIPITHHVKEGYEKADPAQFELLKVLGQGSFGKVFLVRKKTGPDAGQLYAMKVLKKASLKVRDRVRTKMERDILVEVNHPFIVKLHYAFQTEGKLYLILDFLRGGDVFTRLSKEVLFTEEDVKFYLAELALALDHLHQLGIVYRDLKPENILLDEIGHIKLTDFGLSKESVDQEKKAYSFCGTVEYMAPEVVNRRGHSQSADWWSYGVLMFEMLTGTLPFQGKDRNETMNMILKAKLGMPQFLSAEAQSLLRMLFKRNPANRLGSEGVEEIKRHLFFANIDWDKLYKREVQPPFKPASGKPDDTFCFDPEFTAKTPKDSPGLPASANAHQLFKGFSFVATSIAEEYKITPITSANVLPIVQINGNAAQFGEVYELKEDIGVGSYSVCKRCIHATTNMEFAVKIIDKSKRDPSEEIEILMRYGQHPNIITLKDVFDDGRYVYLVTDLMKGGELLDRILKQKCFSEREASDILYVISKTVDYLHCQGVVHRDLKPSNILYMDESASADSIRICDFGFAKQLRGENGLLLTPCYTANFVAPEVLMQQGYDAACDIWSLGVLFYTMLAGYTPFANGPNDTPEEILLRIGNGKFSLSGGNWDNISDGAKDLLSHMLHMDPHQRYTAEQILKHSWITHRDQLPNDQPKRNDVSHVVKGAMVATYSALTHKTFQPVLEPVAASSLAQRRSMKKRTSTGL

Row | SMILES | inhibition [1] [%] | inhibition [2] [%] | inhibition [3] [%] | inhibition [4] [%] | inhibition [5] [%] | inhibition [6] [%] | inhibition [7] [%] | inhibition [8] [%] | inhibition [9] [%] | inhibition [10] [%] | inhibition [11] [%] | inhibition [12] [%] | inhibition [13] [%] | inhibition [14] [%] | inhibition [15] [%] | inhibition [16] [%] | inhibition [17] [%] | inhibition [18] [%] | inhibition [19] [%] | inhibition [20] [%]
1 | COc1ccc(Nc2ncc(-c3ccccc3)o2)cc1OC | 3.67 | 1.25 | 9.75 | 1.33 | -0.37 | 0.7 | -1.61 | 0.83 | 5.29 | -0.43 | 14.5 | 18.2 | 61.5 | 1.32 | 11.5 | 0.9 | 12.8 | 0.37 | 1.51 | 1.79
2 | CC(C)c1ccc(-c2cc(-c3c[nH]nc3-c3ccccn3)ccn2)cc1 | -0.11 | 1.94 | 0.95 | 3.97 | 3.85 | 0.19 | -1.62 | -0.34 | -1.2 | 0.19 | 2.31 | -1.39 | 0.75 | 0.75 | -0.92 | 0.14 | 0.33 | -0.78 | 0.06 | -0.6
3 | c1ccc(-c2n[nH]cc2-c2ccnc(-c3ccc(OCCn4ccnc4)cc3)c2)nc1 | 1.74 | 0.97 | 2.43 | 0.56 | 0.22 | 0.55 | 2.01 | 0.79 | 3.29 | 2.92 | 1.29 | -0.74 | 7.14 | 0.8 | 1.98 | 0.62 | 4.44 | -0.08 | 0.91 | -3.32
4 | COc1c(C(N)=O)cc(-c2ccc(Cl)cc2)cc1-c1ccc(S(N)(=O)=O)cc1 | 3.2 | 0.41 | 2.71 | 5.14 | 5 | 1.37 | 3 | 1.83 | 4.47 | 7.86 | 3.24 | 0.82 | 1.1 | 3.28 | -0.57 | -0.02 | 1.59 | 0.45 | 3.09 | 3.01
